Sampled rows, rich in hits. Any-hit rate of the full collection: about 8.6%.
Lassa entry = qHTS for Inhibitors of binding or entry into cells for Lassa Virus; Lassa virus pseudotyped entry inhibition, cell-based qHTS; Potency, µM (highest dose often 49.2 µM), usual class: inhibitors; 18,000 tested, 4.1% active
Marburg entry = qHTS for Inhibitors of binding or entry into cells for Marburg Virus. Potency, µM (series often up to 49.2 µM), actives largely listed as inhibitors. 18,000 tested, 6.5% active. AID 720532, 2013. Marburg virus pseudotype entry/binding inhibition, cell-based
A number is an active result; – = inactive; ? = inconclusive; · = no result given; ! = not active in a repeat; [ ] = remark or other dose. Calls come from the whole dose curve; tested in HEK293 cells.

SMILES | Lassa entry | Marburg entry
COC(=O)C1=C(C(=O)OC)[C@@H]2N(Cc3ccccc3)c3ccccc3[C@@]23C[C@@H](C(=O)OC)N(C(=O)NCCBr)C3=N1 | –[8.59 µM] | –[8.59 µM]
COc1cc(CNC(=O)CCCC/C=C/C(C)C)ccc1O | 25µM! | –
CN(C)c1ccc2nc3ccc(=[N+](C)C)cc-3sc2c1 | 11µM | 3.5µM
C[N+](C)(CCCCCC[N+](C)(C)CCCN1C(=O)c2ccccc2C1=O)CCCN1C(=O)c2ccccc2C1=O | – | –
Cc1cccc(CNc2nc(-c3ccoc3)nc3ccccc23)c1 | – | –
Oc1ccc2c(c1)[C@@]13CCCCC1[C@@H](C2)N(CC1CCC1)CC3 (some centres undefined) | ? | 10µM
COc1ccc(C[C@@H]2NC[C@H](O)[C@@H]2OC(C)=O)cc1 | 0.011µM | ?
CC(C)=CCCC(C)=CCON=C1C[C@@H](O)[C@@H](O)[C@@H]2[C@H]3C(=O)N(C[C@@H]4CCCO4)C(=O)[C@@H]3CC[C@@H]12 | –[8.59 µM] | –[8.59 µM]
CCCCCCCc1cc2ccccc2c2c(C(=O)OC)c(C(=O)OC)c(C(=O)OC)n12 | · | –[8.59 µM]
CC[C@@H]1/C=C/C=C/C[C@H](C)[C@@H](O)[C@](C)(O)C(=O)[C@H](C)[C@@H](O)[C@H](C)C(=O)[C@H](C)[C@@H](O)[C@H](C)/C=C/C(=O)O[C@H]2[C@@H](C)[C@@H](CC1)O[C@@]1(CC[C@@H](C)[C@@H](C[C@H](C)O)O1)[C@@H]2C | 40µM | 10µM
CCCC[C@@H](C)/C=C(C)/C=C(\C)C(=O)NC1=C[C@@](O)(/C=C/C=C/C=C/C(=O)NC2=C(O)CCC2=O)[C@@H]2O[C@@H]2C1=O | 15.8µM | 5.62µM
C=CCOC(=O)N[C@H](C(C(=O)OC)=C(C)NCc1ccccc1)c1cccc(OC)c1 | –[8.59 µM] | –[8.59 µM]
Cc1c2ccncc2c(C)c2c1[nH]c1ccccc12 | – | 4.47µM
CN1CCC(OC(=O)C(Oc2ccc(Cl)cc2)Oc2ccc(Cl)cc2)CC1 | – | –
Cc1ccccc1C(OCCN(C)C)c1ccccc1 (centres undefined) | – | ?
CC(=O)O[C@H]1C2[C@@H](OC(=O)Cc3ccccc3)[C@@H](C)C[C@]2(OC(C)=O)C(=O)/C(C)=C/[C@@H]2[C@H](CC[C@@]13CO3)C2(C)C (some centres undefined) | – | ?
Nc1nc2c(ncn2[C@@H]2O[C@H](CO)[C@@H](O)[C@H]2O)c(=O)[nH]1 | – | –
COc1ccc(C[C@H]2NC[C@H](O)[C@H]2OC(C)=O)cc1 | 3.5e-05µM | ?
CCCCCCCC#Cc1ccccc1C=NS(=O)c1ccc(C)cc1 (centres undefined) | –[8.59 µM] | –[8.59 µM]
CCCCCCC#C[C@@H]1C=C[C@H](OC(=O)OCC)[C@@H](COC(=O)OCC)O1 | –[8.59 µM] | –[8.59 µM]
CCN1C(=O)NC(c2ccccc2)C(C(=O)OC)=C1C (centres undefined) | –[8.59 µM] | –[8.59 µM]
N[C@@]1(C(=O)O)CN[C@@H](C(=O)O)C1 | – | 28µM
CSC[C@H]1CN(c2ccccc2)C(=O)[C@H]1CC(=O)Nc1ccc(Br)cc1 | – | –
COC(=O)[C@@H]1CC[C@H](C)[C@@H](c2ccc(C)cc2)N1C(=O)c1ccc(C=NO[C@@H](C)c2cc(-c3c(C)cc(C)cc3C)no2)cc1 | –[8.59 µM] | –[8.59 µM]
CCOC(=O)[C@]12C[C@@H]3OCCN(C(=O)N[C@@H]1c1ccccc1)[C@@H]32 | –[8.59 µM] | –[8.59 µM]
SMILES | Lassa entry | Marburg entry
COC(=O)C(O)C(O)(CCC(C)C)C(=O)OC1C(OC)=CC23CCCN2CCc2cc4c(cc2C13)OCO4 (centres undefined) | 0.126µM | 0.004µM
Cc1cccc(CNc2ncnc3ccc(-c4ccc5c(c4)OCO5)cc23)c1 | – | –
CC(=O)Nc1ccc(NC(=S)NC(=O)c2ccc(C(C)(C)C)cc2)cc1 | 32µM | 7.1µM
CSc1ccc(COCC[C@@H]2C[C@H]3C=CCOP(=O)(O2)O3)cc1 | – | –
CC(=O)c1ccc(OCc2cn(CC(=O)c3ccc(O)cc3)nn2)cc1C | – | –
COC(=O)C[C@@](O)(CCC(C)(C)O)C(=O)O[C@@H]1C(OC)=C[C@]23CCCN2CCc2cc4c(cc2[C@@H]13)OCO4 | 0.112µM | 0.1µM
CCN(CC)CCNC(=O)COc1ccc(OC)cc1 | – | –
C[C@H]1[C@@H](c2ccccc2)Oc2c(Cl)cccc2S(=O)(=O)N1Cc1ccc(Cl)cc1 | – | –
COC(=O)[C@@H]1[C@@H](c2ccccc2)NC(=O)N(CCc2cc(OC)c(OC)c(OC)c2)[C@@H]1C | –[8.59 µM] | –[8.59 µM]
CN(c1ccc(NC(=O)NCCN2CCOCC2)cc1)c1ccnc(Nc2ccc(CS(C)(=O)=O)cc2)n1 | – | –
CCCCCC(=O)N1C[C@@H](n2cc(COC(=O)c3ccccc3)nn2)[C@H](O)C[C@H]1c1ccccc1 | – | –
C[C@@H]1CC[C@H]2[C@@H](C)C(=O)O[C@@H]3O[C@@]4(C)CC[C@@H]1[C@]32OO4 | 2.2µM | 1.8µM
CC(=O)Nc1ccc(-c2nc3ccc(Cl)cc3[nH]2)cc1 | – | –
C=CCCCN1C=C(C(=O)OCC)C(c2ccccc2)NC1=O (centres undefined) | –[8.59 µM] | –[8.59 µM]
COc1cc(OC)c2ccc(=O)oc2c1C(CCN1CCOCC1)c1ccc(N(C)C)cc1 (centres undefined) | – | –
C#Cc1cccc(Nc2ncnc3cc(OCCOC)c(OCCOC)cc23)c1 | ? | –
CC12C=C(C=Cc3ccc(Br)cc3)C(C)(C1)C(c1ccc(Br)cc1)CC2=O (centres undefined) | · | –[8.59 µM]
c1ccc2c(c1)[nH]c1cnccc12 | – | –
CCOC(=O)[C@]12C[C@@H]3CCN(C(=O)N(C(C)=O)[C@@H]1c1ccccc1)[C@@H]32 | –[8.59 µM] | –[8.59 µM]
O[C@@H]1[C@@H]2c3cc4c(cc3CN3CCC(=C[C@@H]1O)[C@H]23)OCO4 | ? | 2.5µM
C/C=C/c1ccc(O)c(OC)c1 | – | –
Oc1cccc(-c2nc(-c3ccccc3)[nH]c2-c2ccncc2)c1 | · | 7.9µM
COC1C(O)CC(=O)OC(C)C/C=C/C=C/[C@@H](OC2CCC(N(C)C)C(C)O2)C(C)C[C@@H](CC=O)[C@@H]1O[C@H]1OC(C)[C@H](O[C@@H]2C[C@@](C)(O)C(O)C(C)O2)C(N(C)C)C1O (some centres undefined) | – | 6.3µM
c1cc(CN2CCCCC2)cc(OCCCNc2nc3ccccc3s2)c1 | ? | 16µM
C=C(CCN1C=C(C(C)=O)C(c2ccccc2)NC1=O)c1ccc(OC)cc1 (centres undefined) | –[8.59 µM] | –[8.59 µM]
COc1cccc([C@H]2Oc3ccc(OC)cc3C(=NO[C@H](C)CN3CCCc4nc(C)c(C)cc43)[C@H]2O)c1 | –[8.59 µM] | ?
CCC(OC(C)=O)C(CC(C)NC)(c1ccccc1)c1ccccc1 (centres undefined) | 40µM | 7.9µM

Bioassay records as filed in PubChem.
